Targets with a hit are over-represented here; the source holds about 7,900 in all. About 0.6% of all pairs of compound and target were hits.

UniProt Q969X6, sequence (Q969X6 whole entry, looked up): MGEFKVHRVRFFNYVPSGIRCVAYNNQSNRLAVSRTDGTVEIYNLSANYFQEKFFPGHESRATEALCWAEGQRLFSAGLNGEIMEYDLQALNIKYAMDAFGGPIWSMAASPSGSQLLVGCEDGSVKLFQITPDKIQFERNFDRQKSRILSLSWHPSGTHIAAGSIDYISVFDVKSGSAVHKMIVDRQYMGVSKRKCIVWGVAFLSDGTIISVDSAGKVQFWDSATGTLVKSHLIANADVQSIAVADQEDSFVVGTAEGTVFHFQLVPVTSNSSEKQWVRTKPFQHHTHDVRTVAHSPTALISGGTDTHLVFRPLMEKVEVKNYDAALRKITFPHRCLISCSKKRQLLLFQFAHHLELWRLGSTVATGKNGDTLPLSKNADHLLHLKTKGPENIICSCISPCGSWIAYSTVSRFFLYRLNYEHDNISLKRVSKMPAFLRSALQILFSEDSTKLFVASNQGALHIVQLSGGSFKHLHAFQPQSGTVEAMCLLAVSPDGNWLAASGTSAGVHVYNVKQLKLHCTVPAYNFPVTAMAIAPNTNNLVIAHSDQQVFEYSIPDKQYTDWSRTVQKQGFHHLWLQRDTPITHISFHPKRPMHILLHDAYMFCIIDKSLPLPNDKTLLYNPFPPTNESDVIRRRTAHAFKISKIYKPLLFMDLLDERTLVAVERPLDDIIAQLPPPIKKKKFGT
UniProt A0JNW5, sequence (A0JNW5 whole entry, looked up): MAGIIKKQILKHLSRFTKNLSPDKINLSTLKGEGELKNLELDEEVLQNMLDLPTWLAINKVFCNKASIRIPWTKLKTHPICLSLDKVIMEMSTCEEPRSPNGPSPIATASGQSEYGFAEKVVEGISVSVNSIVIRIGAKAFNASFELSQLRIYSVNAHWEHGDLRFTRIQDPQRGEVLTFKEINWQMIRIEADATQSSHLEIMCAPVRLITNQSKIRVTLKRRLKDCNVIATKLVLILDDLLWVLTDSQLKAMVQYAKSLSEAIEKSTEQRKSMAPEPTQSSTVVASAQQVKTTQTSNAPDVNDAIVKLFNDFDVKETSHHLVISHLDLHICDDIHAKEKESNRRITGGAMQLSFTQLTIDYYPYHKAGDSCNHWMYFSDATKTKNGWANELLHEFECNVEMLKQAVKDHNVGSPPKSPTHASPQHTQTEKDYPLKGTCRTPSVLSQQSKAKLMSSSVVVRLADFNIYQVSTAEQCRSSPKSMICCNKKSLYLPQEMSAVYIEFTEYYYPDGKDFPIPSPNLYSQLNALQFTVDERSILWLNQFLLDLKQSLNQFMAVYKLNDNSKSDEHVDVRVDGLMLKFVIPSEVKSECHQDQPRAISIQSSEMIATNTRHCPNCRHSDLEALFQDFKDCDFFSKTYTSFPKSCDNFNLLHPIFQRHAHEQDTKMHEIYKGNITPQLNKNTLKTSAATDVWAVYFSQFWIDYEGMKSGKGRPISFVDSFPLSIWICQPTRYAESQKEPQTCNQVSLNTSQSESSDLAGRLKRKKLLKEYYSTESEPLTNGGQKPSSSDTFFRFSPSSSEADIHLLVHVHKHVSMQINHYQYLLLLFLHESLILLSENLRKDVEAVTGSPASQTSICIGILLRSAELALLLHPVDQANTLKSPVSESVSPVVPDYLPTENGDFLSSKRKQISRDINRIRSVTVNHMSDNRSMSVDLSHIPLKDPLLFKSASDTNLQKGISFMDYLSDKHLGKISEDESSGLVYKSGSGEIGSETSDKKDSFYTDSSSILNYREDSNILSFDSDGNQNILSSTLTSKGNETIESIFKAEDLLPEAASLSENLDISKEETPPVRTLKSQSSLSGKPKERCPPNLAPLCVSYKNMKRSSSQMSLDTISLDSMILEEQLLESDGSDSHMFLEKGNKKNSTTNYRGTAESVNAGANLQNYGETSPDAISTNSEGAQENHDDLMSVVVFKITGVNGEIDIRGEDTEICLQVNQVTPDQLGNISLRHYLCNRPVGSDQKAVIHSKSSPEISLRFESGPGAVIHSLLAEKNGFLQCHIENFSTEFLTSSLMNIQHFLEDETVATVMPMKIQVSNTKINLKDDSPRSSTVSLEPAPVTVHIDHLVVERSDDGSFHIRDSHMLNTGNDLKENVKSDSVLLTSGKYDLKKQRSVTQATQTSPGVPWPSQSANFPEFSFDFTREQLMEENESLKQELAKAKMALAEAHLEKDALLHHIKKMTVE
UniProt P0CG48, sequence (P0CG48 whole entry, looked up): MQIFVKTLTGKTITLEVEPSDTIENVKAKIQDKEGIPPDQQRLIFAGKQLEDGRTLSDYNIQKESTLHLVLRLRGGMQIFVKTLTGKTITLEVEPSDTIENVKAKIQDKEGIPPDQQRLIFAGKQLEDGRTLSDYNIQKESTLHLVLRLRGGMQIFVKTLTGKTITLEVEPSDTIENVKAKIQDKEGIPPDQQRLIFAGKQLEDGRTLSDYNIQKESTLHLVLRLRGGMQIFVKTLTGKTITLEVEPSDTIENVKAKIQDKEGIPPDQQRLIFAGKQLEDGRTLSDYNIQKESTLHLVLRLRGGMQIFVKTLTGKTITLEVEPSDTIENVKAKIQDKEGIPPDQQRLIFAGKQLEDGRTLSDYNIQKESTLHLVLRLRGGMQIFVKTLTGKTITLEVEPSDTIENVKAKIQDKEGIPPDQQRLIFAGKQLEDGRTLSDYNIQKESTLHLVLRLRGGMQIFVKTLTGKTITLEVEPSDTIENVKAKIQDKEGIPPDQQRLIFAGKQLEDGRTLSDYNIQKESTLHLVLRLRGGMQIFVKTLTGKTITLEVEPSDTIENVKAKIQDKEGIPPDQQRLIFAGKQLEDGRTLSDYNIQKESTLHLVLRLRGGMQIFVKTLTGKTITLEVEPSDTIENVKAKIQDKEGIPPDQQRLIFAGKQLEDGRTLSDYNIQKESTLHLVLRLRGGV
UniProt Q9H269, sequence (Q9H269 whole entry, looked up): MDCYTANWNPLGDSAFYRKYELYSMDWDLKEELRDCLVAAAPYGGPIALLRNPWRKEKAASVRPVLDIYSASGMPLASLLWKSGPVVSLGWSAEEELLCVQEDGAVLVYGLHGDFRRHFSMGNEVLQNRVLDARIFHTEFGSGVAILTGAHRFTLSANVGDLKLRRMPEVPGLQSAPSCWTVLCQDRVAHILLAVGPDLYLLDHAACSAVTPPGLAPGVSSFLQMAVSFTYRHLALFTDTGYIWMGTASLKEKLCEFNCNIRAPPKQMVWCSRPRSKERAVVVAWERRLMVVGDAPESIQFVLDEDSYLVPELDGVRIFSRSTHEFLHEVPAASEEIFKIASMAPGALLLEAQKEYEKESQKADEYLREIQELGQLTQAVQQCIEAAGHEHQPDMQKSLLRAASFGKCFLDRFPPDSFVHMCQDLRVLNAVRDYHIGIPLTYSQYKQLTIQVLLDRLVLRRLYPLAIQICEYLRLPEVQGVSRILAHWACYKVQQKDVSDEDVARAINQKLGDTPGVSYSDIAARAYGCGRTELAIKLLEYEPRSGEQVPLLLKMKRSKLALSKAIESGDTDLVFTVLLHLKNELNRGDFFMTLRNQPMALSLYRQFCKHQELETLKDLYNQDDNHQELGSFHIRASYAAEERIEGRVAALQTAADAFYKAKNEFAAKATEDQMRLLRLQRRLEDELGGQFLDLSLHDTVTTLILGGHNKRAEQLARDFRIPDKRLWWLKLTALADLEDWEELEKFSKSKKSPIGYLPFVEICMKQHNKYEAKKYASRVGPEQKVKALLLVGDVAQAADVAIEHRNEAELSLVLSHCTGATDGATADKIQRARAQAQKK
UniProt Q9UBK9, sequence (Q9UBK9 whole entry, looked up): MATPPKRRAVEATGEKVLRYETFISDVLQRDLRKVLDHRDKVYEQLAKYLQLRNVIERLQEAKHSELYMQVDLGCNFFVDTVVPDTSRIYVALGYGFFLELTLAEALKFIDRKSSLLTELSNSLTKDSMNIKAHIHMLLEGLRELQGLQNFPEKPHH
UniProt Q86UV5, sequence (Q86UV5 whole entry, looked up): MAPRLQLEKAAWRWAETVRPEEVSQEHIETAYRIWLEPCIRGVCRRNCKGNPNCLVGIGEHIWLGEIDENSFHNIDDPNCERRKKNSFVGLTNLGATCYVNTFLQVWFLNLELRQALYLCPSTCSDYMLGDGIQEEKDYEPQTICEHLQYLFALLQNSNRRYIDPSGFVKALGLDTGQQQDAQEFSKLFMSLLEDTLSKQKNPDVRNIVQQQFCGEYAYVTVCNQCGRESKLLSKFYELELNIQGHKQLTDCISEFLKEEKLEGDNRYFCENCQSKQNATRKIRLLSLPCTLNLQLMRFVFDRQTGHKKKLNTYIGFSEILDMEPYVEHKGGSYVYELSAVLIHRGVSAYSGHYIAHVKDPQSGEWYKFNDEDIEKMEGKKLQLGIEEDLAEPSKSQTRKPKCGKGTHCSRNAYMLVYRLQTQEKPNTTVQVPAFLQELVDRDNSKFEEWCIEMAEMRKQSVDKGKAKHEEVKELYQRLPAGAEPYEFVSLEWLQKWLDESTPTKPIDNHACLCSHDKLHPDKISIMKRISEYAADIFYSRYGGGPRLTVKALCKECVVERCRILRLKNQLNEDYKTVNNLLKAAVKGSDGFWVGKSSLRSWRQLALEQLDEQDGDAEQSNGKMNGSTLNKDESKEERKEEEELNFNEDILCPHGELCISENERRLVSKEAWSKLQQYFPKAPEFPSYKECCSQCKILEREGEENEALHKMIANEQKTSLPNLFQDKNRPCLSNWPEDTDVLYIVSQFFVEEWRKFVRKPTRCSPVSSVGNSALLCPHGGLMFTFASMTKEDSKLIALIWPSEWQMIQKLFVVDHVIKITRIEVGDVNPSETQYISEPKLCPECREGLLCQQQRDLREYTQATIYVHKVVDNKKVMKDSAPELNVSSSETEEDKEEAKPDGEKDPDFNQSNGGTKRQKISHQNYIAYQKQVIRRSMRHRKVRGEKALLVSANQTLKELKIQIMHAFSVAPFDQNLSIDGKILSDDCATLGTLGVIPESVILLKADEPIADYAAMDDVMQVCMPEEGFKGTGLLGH
UniProt Q8N4H5, sequence (Q8N4H5 whole entry, looked up): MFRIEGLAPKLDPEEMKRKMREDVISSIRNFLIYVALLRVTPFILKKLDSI

Compound in the assay: c1cn2cc(-c3ccc4cn[nH]c4c3)nc(Nc3ccc(N4CCOCC4)cc3)c2n1 [entospletinib]
The experiment in a line: log2 fold change, soluble protein after heating vs DMSO (PISA); higher = thermal stabilisation; K562 cells, 10 uM, 30 min; active = over 0.2 and 3.5 SD of the protein, either way, in both replicates (recomputed). Put shortly:
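Soluble protein was defined as the supernatant after 21,000xg for 90 min. It came from K562 cells at 2×10^6 cells/mL given 10 μM compound for 30 min, heated in aliquots for 3 min across 48°C-58°C, pooled, and extracted in PBS with 0.5% NP-40 at 4°C, and was quantified by TMTpro 16plex LC-MS/MS with equalised channel sums. Thermal stability against control samples, from duplicates, is reported as log2 fold change.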
TUBA4A (UniProt C9JJQ8): the log2 fold change was -0.27 (inactive).
For the target TMEM128 (UniProt Q5BJH2), the log2 fold change is 0.018 (inactive).
To TTI2 (UniProt Q6NXR4) belongs 0.062 (inactive).
To UTP4 (UniProt Q969X6) belongs -0.058 (inactive); to U2AF1L5 (UniProt P0DN76), -0.497 (inactive).
Under UXT isoform 2 (UniProt Q9UBK9) stands -0.012 (inactive); under TRAM1 (UniProt Q15629), 0.145 (inactive); under TTC38 (UniProt Q5R3I4), -0.114 (inactive).
For the target VPS41 (UniProt P49754), the log2 fold change was 0.017 (inactive).
Under XPNPEP3 (UniProt Q9NQH7) stands -0.025 (inactive).
Under VPS18 (UniProt Q9P253) stands -0.07 (inactive).
To UHRF1BP1L (UniProt A0JNW5) belongs 0.012 (inactive); to USP48 (UniProt Q86UV5), -0.055 (inactive); to WDR18 (UniProt Q9BV38), -0.061 (inactive).
Take UBE2J1 (UniProt Q9Y385): the log2 fold change is 0 (inactive).
TMEM41A (UniProt Q96HV5): the log2 fold change is 0.042 (inactive).
To VPS16 (UniProt Q9H269) belongs -0.06 (inactive).
Under TMEM87B (UniProt Q96K49) stands 0.063 (inactive); under TRIM23 (UniProt P36406), -0.041 (inactive); under WDR61 (UniProt Q9GZS3), 0.009 (inactive).
Under XPO5 (UniProt Q9HAV4) stands 0.001 (inactive); under XRCC5 (UniProt P13010), -0.039 (inactive); under UBC (UniProt P0CG48), 0.068 (inactive).
With VRK1 (UniProt Q99986), the log2 fold change is -0.149 (inactive).
In the case of VPS11 (UniProt Q9H270), the log2 fold change was 0.04 (inactive).
Under WDR43 (UniProt Q15061) stands -0.048 (inactive); under VPS50 (UniProt Q96JG6), -0.045 (inactive); under WDR37 isoform 2 (UniProt Q9Y2I8), -0.004 (inactive).
To USP7 (UniProt Q93009) belongs -0.019 (inactive).
To VPS35L (UniProt Q7Z3J2) belongs 0.011 (inactive); to TOMM5 isoform 2 (UniProt Q8N4H5), -0.033 (inactive).
With WARS2 (UniProt Q9UGM6), the log2 fold change was -0.042 (inactive).
To WDR62 isoform 4 (UniProt O43379) belongs -0.043 (inactive); to TRIM44 (UniProt Q96DX7), 0.007 (inactive); to TNFRSF10A (UniProt O00220), 0.011 (inactive).
With UBAP2L (UniProt F8W726), the log2 fold change is -0.078 (inactive).
Regarding UBXN8 (UniProt O00124), the log2 fold change was -0.231 (inactive).
To TRMT61A (UniProt Q96FX7) belongs 0.123 (inactive).
To UFD1 isoform 1 (UniProt Q92890) belongs -0.047 (inactive); to XIAP (UniProt P98170), -0.066 (inactive).
